KLF5 inhibitor = KLF5 expression inhibitors, primary screen, DLD-1 cells, luminescence; DLD-1 KLF5 promoter-luciferase reporter; inhibition, % at 5 µM; AID 1700, 2009; hit rate 0.23% among 290,000;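 active = inhibition above a per-plate limit of that plate's mean compound inhibition plus 3 SD, cut at about 60% in these data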;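 note: 0% = DMSO wells and 100% = LY294002 at 200 µM; higher means less KLF5 promoter-driven luciferase light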
APP 5UTR inh = inhibitors of APP translation via 5'UTR reporter, primary screen, APP 5'UTR luciferase, SH-SY5Y cells; hit rate 0.82% among 190,000; inhibition, % at 2 µM; SH-SY5Y APP 5'UTR-luciferase reporter, luminescence;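 active = inhibition above a set limit, derived from the sample mean plus 3 SD, cut at about 45% in these data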
IEC-6 tox-1 = cytotoxicity in IEC-6 intestinal epithelial cells, primary screen, cytotoxicity control for KLF5 inhibitor project, cell-based, luminescence | IEC-6 cytotoxicity, luminescence viability | inhibition, % at 5 µM | hit rate 0.78% among 290,000 | AID 1825, 2009; in the data active = inhibition above about 22%;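 note: 0% = plate median of test compound wells and 100% = cytotoxic reference compound wells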
BaF3 parental = parental Ba/F3 cell viability inhibition, counter-screen for JAK2V617F inhibitor project, murine pro-B, CellTiter-Glo luminescence; inhibition, % at 5.6 µM; CellTiter-Glo ATP luminescence; hit rate 1.1% among 220,000; AID 1486, 2009;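 active = inhibition above a per-campaign cutoff, the mean inhibition of all tested compounds plus 3 SD, cut at about 27% in these data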;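 note: 0% = DMSO wells and 100% = JAK Inhibitor I control wells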
aSyn 5UTR inh = MLPCN primary screen, SNCA 5' untranslated region. alpha-synuclein 5'UTR reporter, inhibitor activity. hit rate 0.82% among 300,000. inhibition, % (tested at 7.5 µM); in the data active = inhibition above about 60%;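 note: H4 neuroglioblastoma cells stably carrying SNCA 5'UTR luciferase fusion; 0% = DMSO wells and 100% = positive control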
Ba/F3 V617F tox = reduced viability of JAK2V617F-dependent Ba/F3 cells, primary screen, JAK2V617F inhibitor project, cell-based, Ba/F3 EpoR-JAK2V617F, luminescence; ATP luminescence; inhibition, % at 5.6 µM; hit rate 1.1% among 220,000; AID 1446, 2008;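 active = inhibition above the campaign mean plus 3 SD over all tested compounds, cut at about 24% in these data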;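 note: cytokine-independent growth of Ba/F3 cells driven by EpoR plus mutant JAK2; 0% = DMSO-treated cells and 100% = JAK inhibitor I control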
KLF5 inh confirm = KLF5 expression inhibitors, confirmation, DLD-1 cells, luminescence | shares compounds with KLF5 inhibitor | DLD-1 KLF5 promoter firefly luciferase reporter | inhibition, % at 4 µM | hit rate 79% among 610;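 active = inhibition above a set limit taken from the earlier primary screen, cut at about 63% in these data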;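 note: 0% = DMSO wells and 100% = LY294002 at 200 µM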
IEC-6 tox-2 = cytotoxicity in rat IEC-6 cells, cytotoxicity control for KLF5 inhibitor project, cell-based, luminescence, triplicate; hit rate 56% among 610; shares compounds with KLF5 inhibitor; inhibition, % at 4 µM; IEC-6 rat intestinal cells, viability luminescence; in the data active = inhibition above about 23%;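 note: cells exposed to compounds for 48 hours before viability read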
An asterisk follows results filed as active; nt = no result shown. In the library only some 2.2% were active in any assay of this set; here they are far more common.

SMILES	KLF5 inhibitor	APP 5UTR inh	IEC-6 tox-1	BaF3 parental	aSyn 5UTR inh	Ba/F3 V617F tox	KLF5 inh confirm	IEC-6 tox-2
CC(=O)CSc1ccc(-c2nc3cc(C)c(C)cc3[nH]2)cn1	64*	-31	2	0	121*	-1	73*	14
CCCN1CCN(S(=O)(=O)c2ccc(-n3cnnn3)cc2)CC1	-16	nt	4	nt	-4	nt	nt	nt
Cc1nnc(NC(=O)CSc2nc3ccccc3o2)s1	9	-10	-1	2	-6	3	nt	nt
CC(=NC1CCCC1)c1c(C)[nH]n(-c2nc3ccccc3s2)c1=O	72*	-61	1	6	94*	2	26	3
COc1ccccc1-c1nnc2n1N=C(c1ccc(O)c(O)c1)CS2	80*	95*	1	92*	97*	95*	92*	14
COc1cc([C@@H]2c3cc4c(cc3[C@H](O)[C@H]3COC(=O)[C@H]23)OCO4)cc(OC)c1OC	84*	94*	nt	93*	95*	97*	92*	nt
COC(=O)c1ccc2nc(C)cc(Nc3ccc(N(C)C)cc3)c2c1	17	0	2	6	-4	4	nt	nt
CCNS(=O)(=O)c1ccc(C(=O)OCc2cc(=O)oc3cc(OC)ccc23)cc1	-7	nt	-2	nt	4	nt	nt	nt
Oc1[nH]c2ccc(Br)cc2c1N=NC(=S)N1CCOCC1	75*	nt	88*	94*	39	95*	85*	56*
COc1ccc(NC(=O)NCc2ccco2)c(OC)c1	-25	-6	-2	0	-22	-3	nt	nt
CC(C)(C)C(=O)NC(=S)Nc1cccc(C(=O)O)c1	-182	-86	-4	10	-161	1	nt	nt
COc1ccccc1-c1noc(-c2ccccc2C(=O)NCC2CCCO2)n1 (configuration not stated)	-15	nt	3	nt	0	nt	nt	nt
COc1cccc(/C=N/Nc2ncccc2[N+](=O)[O-])c1OC	81*	nt	12	14	92*	17	30	23*
Cc1ccc(NC(=O)c2cc(C)n(-c3cccc(C)c3)c2C)cc1	78*	-63	-5	-1	-62	1	89*	-1
CCc1ccc2nc(Nc3nc(COC)cc(=O)[nH]3)nc(C)c2c1	-30	9	3	3	-2	-2	nt	nt
O=C(N/N=C/c1cccs1)c1cc(-c2ccncc2)nc2ccccc12	75*	95*	72*	73*	62*	69*	83*	60*
CCN(CC)c1ccc(/C=N/NC(=O)c2cccc(S(=O)(=O)Nc3ccccc3OC)c2)c(O)c1	74*	70*	31*	4	95*	10	79*	33*
Cc1cc(-n2cnnn2)ccc1C(C)C	4	-37	2	4	5	1	nt	nt
COc1cc(/C=C/[N+](=O)[O-])ccc1OCc1cccc(C(=O)O)c1	71*	58*	-7	8	97*	1	67*	-6
COc1cc(/C=N/NS(=O)(=O)c2ccc3ccccc3c2)ccc1OCc1ccc(C(=O)O)cc1	65*	nt	5	0	84*	1	-18	-5
COCCNC(=O)CN1C(=O)NC2(CCCc3cc(OC)ccc32)C1=O (configuration not stated)	-15	nt	4	nt	11	nt	nt	nt
COc1ccccc1NC(=O)NC1(C(=O)NCC2CCCO2)CCCCC1 (configuration not stated)	1	nt	-3	nt	11	nt	nt	nt
CN(C(=O)COC(=O)CSc1cc(Cl)ccc1Cl)c1c(N)n(Cc2ccccc2)c(=O)[nH]c1=O	nt	nt	nt	nt	-8	nt	nt	nt
Cc1nc2ccccn2c1-c1csc(Nc2cccc(O)c2)n1	74*	89*	5	78*	49	80*	68*	4
O=C(OCC1OC2C(Oc3nc(=O)ccn32)C1O)c1ccccc1 (configuration not stated)	-4	-10	3	1	-2	0	nt	nt
SMILES	KLF5 inhibitor	APP 5UTR inh	IEC-6 tox-1	BaF3 parental	aSyn 5UTR inh	Ba/F3 V617F tox	KLF5 inh confirm	IEC-6 tox-2
COc1ccccc1NC(=O)c1cnc(Nc2ccccc2OC)c2ccccc12	72*	94*	69*	83*	101*	85*	71*	47*
CC(OC(=O)C1CCCC1)C(=O)Nc1ccc(S(N)(=O)=O)cc1 (configuration not stated)	nt	nt	nt	nt	-9	nt	nt	nt
CNc1cc(CSC)nc(SCc2ccc(Cl)cc2Cl)n1	-4	-1	-1	1	49	-1	nt	nt
Nc1c(C(=O)NC2CC2)c2nc3ccccc3nc2n1-c1ccc2c(c1)OCO2	-22	-4	-1	3	26	-1	nt	nt
CCOC(=O)C1(CCc2ccccc2)CCN(C(=O)c2ccoc2)CC1	-12	-1	-2	3	-25	6	nt	nt
CC(C)(CN1CCCC1)NS(=O)(=O)c1ccccc1	-19	nt	-4	nt	4	nt	nt	nt
Cc1ccc(C(=O)O/N=C(\N)c2ccccn2)c(C)c1	108*	nt	7	nt	106*	nt	104*	-4
CCOc1ccc2c(c1)sc(N)[n+]2Cc1cc(C)cc2cccnc12	76*	94*	76*	80*	55	86*	73*	67*
O=C(NCCc1ccccc1)c1ccc(Cl)c(S(=O)(=O)N2CCOCC2)c1	-44	nt	1	nt	-47	nt	nt	nt
CC1=NN(c2nc3ccccc3[nH]2)C(=O)C1Cc1ccccc1 (configuration not stated)	63*	nt	-16	81*	26	97*	81*	12
Cc1cc(C(=O)Nc2ccc(Cl)cc2)c(C)n1-c1ccccc1	74*	nt	4	-1	87*	-3	87*	-12
Cc1ccc(-c2nc3cc(N)ccc3o2)cc1	-118	-45	6	6	-7	-2	nt	nt
Cc1ccc(-n2nc3c(=O)n(CCCC(=O)NCc4cccc(Cl)c4)nc(C)c3c2C)cc1	-10	nt	14	nt	45	nt	nt	nt
CCCCCCn1c(=O)[nH]c2c(c1=O)CCC2	-12	nt	-3	4	-6	-4	nt	nt
Nc1ccc(C(=O)N/N=C/c2cn(Cc3ccccc3)c3ccccc23)cc1	-33	nt	6	nt	57	nt	nt	nt
COCCN(C(=S)Nc1c(C)cccc1C)C(C)c1ccco1 (configuration not stated)	-28	nt	0	-4	-12	-2	nt	nt
CCN1/C(=C/c2ccc3ccccc3[n+]2CC)C=Cc2ccccc21	66*	33	48*	92*	10	99*	103*	58*
COc1ccc(NC(=O)CN(C)C(=O)C23CC4CC(CC(C4)C2)C3)cc1	-25	nt	-7	nt	12	nt	nt	nt
CC(=O)c1ccc(Nc2cc(C)nc3c(C)cc(C)cc23)cc1	67*	89*	73*	81*	21	81*	79*	49*
Cn1c(CCN2CCCCC2)nc2cc(NC(=O)COc3ccc(Cl)cc3)ccc21	-2	nt	0	nt	0	nt	nt	nt

Compound activity deposited in PubChem by several laboratories.
